TROY NFkB inh: TROY signaling inhibition; Q293 LMP1-TROYcd NF-kB luciferase reporter, 4 h; inhibition, % at 10 µM; 0.98% of 360,000 active; AID 1347056;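 active means compounds whose plate-normalised and pattern-corrected inhibition of the luciferase reporter signal at the single screening dose is 50% or more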
aDG glyco act: alpha-DG glycosylation activation. Pro5-aDG cells, alpha-DG glycosylation AlphaScreen (IIH6); 0% Pro5, 100% B10-LARGE cell signal. activation, % at 10 µM. 0.22% of 360,000 active. AID 624168;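 active means activation of at least 8% versus controls, or a plate z-score of at least 8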;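 further: Pro5 are CHO cells carrying HIG-tagged alpha-DG that lacks glycosylation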
LGR2 inh: Drosophila LGR2 receptor signaling inhibition; 0.35% of 380,000 active; inhibition, % at 9.99 µM; AID 720647; HEK293 LGR2, CRE-luciferase, bursicon-stimulated, 4 h;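 active means drop in luminescence signal, shown as inhibition above about 50% in the replicate tests, limit read from the data, passing the limit was not always enough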;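 further: agonist challenge used bursicon conditioned medium at about half maximal strength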
HSP90 inh: HSP90 refolding inhibition in rabbit reticulocyte lysate; luciferase refolding luminescence, 3 h; inhibition, % at 5.6 µM; 0.91% of 290,000 active;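 active means inhibition above the screen-wide mean plus 3 SD, computed separately per campaign, cut at about 16% in these data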;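 further: 0% = DMSO wells and 100% = 60 µM geldanamycin wells; inhibitors lower the luminescence because luciferase stays unfolded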
TWEAK Fn14 block: TWEAK-Fn14 signaling inhibition; TWEAK-stimulated Fn14 reporter cells, luciferase luminescence, 8 h; AID 1159606; 2% of 360,000 active; inhibition, % at 10 µM; in the data active means inhibition above about 50%
EBV LMP1 NFkB: inhibitors of Epstein-Barr LMP1-induced NF-kappaB reporter; LMP1-induced NF-kappaB luciferase reporter cells, luminescence; inhibition, % at 12.5 µM; 0.69% of 350,000 active; AID 504558; in the data active means inhibition above about 41%;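 further: 0% = neutral control wells and 100% = reference inhibitor control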
Starred values were filed as active, the others as inactive; . = not tested or not shown. Shown are actives, neighbours in structure and some others; about 2.6% of the full set was active somewhere.

SMILES | TROY NFkB inh | aDG glyco act | LGR2 inh | HSP90 inh | TWEAK Fn14 block | EBV LMP1 NFkB
COc1ccc(S(=O)(=O)N2CCOCC2)cc1NC(=O)COC(=O)C1CCC1 | 3.2 | -0.4 | 9.7 | . | 10.8 | -2.8
Cn1c(=O)oc2cc(S(=O)(=O)N3CCCC(C(=O)NCCN4CCOCC4)C3)ccc21 (stereo not drawn) | 4.2 | -0.3 | 15.2 | 30.3* | -14.5 | -11.5
CC(=O)Nc1ccc(NC(=O)c2nc(S(=O)(=O)Cc3cccc(C)c3)ncc2Cl)cc1 | 74.8* | -0.3 | -39.2 | 1.9 | 70.0* | 6.9
COc1ccc(C(=O)CC(=O)C(=O)Nc2ccccc2OC)cc1 | -31.9 | 0.3 | -13.2 | 1.2 | -46.3 | 3.9
O=C(Nc1ccccc1)c1cc2ccccc2c(=O)s1 | -48.8 | -0.2 | -36.2 | -7.9 | 57.6* | -14.2
Cc1ccc(Sc2c(C=O)c3ccccc3n2C)cc1 | 52.3* | -0.2 | . | -3.1 | 69.4* | 18.6
COc1ccc(NC(=O)Nc2ccc3c(c2)C(=O)N([C@H](C)CO)C[C@@H](C)[C@@H](CN(C)S(=O)(=O)c2cccs2)OCCCC[C@H](C)O3)cc1 | . | . | -1.1 | . | . | .
CO[C@H](CN(C)C(=O)c1cnccn1)[C@@H](C)CN([C@H](C)CO)S(=O)(=O)c1ccc(Cl)cc1 | . | . | 2.9 | . | . | .
COc1ccc2c3c(n(C)c2c1)[C@@H](CO)N(CC1CCCCC1)CC31CCN(C(C)=O)CC1 | . | . | -8.1 | . | . | .
CCCNC(=O)C[C@@H]1CC[C@H]2[C@@H](COc3ccc(NC(=O)NC(C)C)cc3C(=O)N2C)O1 | . | . | 8.8 | . | . | .
Cc1ccc(CCNC(=O)CCn2ccc3cc(S(=O)(=O)N4CCCC4)ccc32)cc1 | 1.6 | -0.6 | -3.4 | -5.6 | -24.4 | -1.2
O=C(C[C@@H]1C=C[C@H](NC(=O)Nc2ccccc2F)[C@H](CO)O1)NCc1ccc(-c2ccccc2)cc1 | . | . | -5.5 | . | . | .
Nc1ccccc1C#CC(=O)c1ccccc1 | 49.8 | -0.5 | 28.1 | -1.1 | 94.7* | -26.9
COc1ccc(/C=C2\SC(=S)N(CCCC(=O)Nc3ccccn3)C2=O)cc1OC | 24.1 | 0.1 | 6.5 | 4.6 | 52.2* | 0.9
COc1cc(NC2c3ccccc3C(=O)N2c2ccc(C)cn2)cc(OC)c1OC (stereo not drawn) | 21.8 | -0.3 | 38.7 | 15.0 | 44.2 | -11.3
CCN1CCN(C(=O)c2ccc(-c3nc4ccccc4s3)s2)CC1 | -10.6 | 0.1 | -30.9 | 2.2 | 6.3 | -20.2
COc1cccc(CNc2ccc3c(c2)CCC3)c1 | 43.9 | -0.2 | . | 5.8 | 51.4* | -6.4
O=C(OCn1ncc(Cl)c(Cl)c1=O)c1ccccc1Cl | 73.4* | -0.4 | . | -1.5 | 103.9* | 86.5*
Cc1ccc2nc(NC(=O)c3ccc(-c4nc5ccccc5s4)s3)sc2c1 | -9.8 | -0.2 | -15.9 | -2.9 | 49.1 | -62.2
Cc1cccc(NC(=O)/C=C/c2ccc([N+](=O)[O-])s2)c1 | -39.2 | -0.3 | -2.7 | 0.7 | 85.0* | 88.0*
O=S(=O)(c1ccc(-c2csc(Nc3ccc(Br)cc3)n2)cc1)N1CCCC1 | 36.3 | -0.1 | 2.1 | 1.9 | 60.9* | 8.1
Cc1cc(C)c(C)c(S(=O)(=O)N2CCN(c3ncnc4ccccc34)CC2)c1C | 58.2* | 1.5 | 78.8* | . | 92.8* | 22.8
CO[C@@H]1CN(C)C(=O)c2ccc(NC(C)=O)cc2OC[C@@H](C)N(C(=O)CN(C)C)C[C@H]1C | . | . | 1.7 | . | . | .
CC(=O)C(=Cc1cccc(C#N)c1)C(=O)c1ccccc1 | -11.9 | -0.2 | 47.2 | . | 77.1* | .
C[C@@H]1CN([C@H](C)CO)S(=O)(=O)c2ccc(-c3ccc(F)cc3)cc2O[C@@H]1CN(C)C(=O)Nc1ccc(F)cc1 | . | . | 18.9 | . | . | .
SMILES | TROY NFkB inh | aDG glyco act | LGR2 inh | HSP90 inh | TWEAK Fn14 block | EBV LMP1 NFkB
COc1ccc(/C=N/Nc2ccc(C(=O)O)cc2)c(OC)c1OC | 21.7 | 0.1 | -30.7 | -1.2 | -5.8 | -8.3
C/C=C/c1ccccc1[C@@H]1[C@@H](C#N)N(C(=O)CN2CCOCC2)[C@H]1CO | . | . | 20.2 | . | . | .
N#Cc1ccc(-c2csc(NNC(=O)c3ccccc3)n2)cc1 | -28.2 | -0.1 | -1.3 | -1.8 | -15.8 | 13.6
CC(C)c1ccccc1-n1c(SCC(=O)N2CCc3ccccc3C2)nc2ccccc2c1=O | 54.2* | 0.5 | 29.9 | 4.5 | 45.5 | -1.6
COC(=O)c1ccccc1NC(=S)NC(=O)c1ccccc1 | . | -0.1 | . | -5.5 | 83.5* | 4.5
Cc1ccc(C2=NN(C(=S)Nc3ccccc3)C(c3ccco3)C2)cc1 (stereo not drawn) | 56.8* | -0.3 | . | 7.2 | 48.4 | -69.7
CC(C)n1cnc2cc(NCc3ccccn3)ccc21 | 51.7* | -0.1 | . | 11.9 | 32.6 | 7.1
COc1cc([C@@H]2C[C@H]3CN(c4ccccc4)C(=O)[C@]34CCCN24)cc(OC)c1OC | -1.2 | 0.1 | 32.6 | -3.7 | -2.6 | 32.6
C[C@H](CO)N1C[C@H](C)[C@H](CN(C)S(=O)(=O)c2ccccc2)OCCCC[C@H](C)Oc2ccc(NC(=O)Nc3ccccc3)cc2C1=O | . | . | 9.8 | . | . | .
C[C@H](CO)N1C[C@H](C)[C@H](CN(C)CC2CCCCC2)OCCCC[C@H](C)Oc2ccc(NC(=O)Nc3ccc(F)cc3)cc2C1=O | . | . | -22.6 | . | . | .
CN(Cc1ccc(OC(F)F)cc1)C(=O)c1cccc(S(=O)(=O)N2CCN(c3ccccc3)CC2)c1 | 36.9 | 2.3 | 0.4 | . | 72.8* | 23.3
Cc1cc(C)n(-c2ccc(C(=O)N3CCc4ccccc43)cc2)n1 | -25.4 | 0.3 | . | -0.5 | 88.0* | -11.8
O=C(Nc1ccccc1F)N[C@@H]1CC[C@H](CC(=O)N2CCCCC2)O[C@@H]1CO | . | . | -0.8 | . | . | .
CCOc1ccc(N(C(C)C(=O)NN=C2CCCCCCC2)S(C)(=O)=O)cc1 (stereo not drawn) | -26.1 | 0.1 | 4.3 | -4.3 | -0.4 | 11.9
COCCN1CCn2c(nc3cc([N+](=O)[O-])ccc32)C1 | 88.7* | 0.1 | -24.5 | -0.5 | 93.6* | -0.9
Cc1noc(C)c1S(=O)(=O)Nc1ccc2c(c1)C(=O)N([C@H](C)CO)C[C@@H](C)[C@@H](CN(C)S(=O)(=O)c1cn(C)cn1)OCCCC[C@H](C)O2 | . | . | -8.6 | . | . | .
O=C(CN1C(=O)c2ccccc2C1=O)NNC1=NS(=O)(=O)c2ccccc21 | -11.1 | -0.1 | 2.3 | 2.0 | -9.7 | 42.2*
CCNC(=O)C[C@@H]1CC[C@H](NS(=O)(=O)c2ccc(F)cc2)[C@H](CO)O1 | . | . | -8.8 | . | . | .
CCOC(=O)/C(=C/c1ccc(N2CCC(c3ccccc3)=N2)cc1)C(C)=O | 29.8 | 0.4 | . | 3.1 | 25.6 | 94.0*
O=C(Nc1cc(C(F)(F)F)cc(C(F)(F)F)c1)Nc1cnn(-c2ccc([N+](=O)[O-])cc2)c1C(F)(F)F | 11.3 | -0.2 | 3.6 | 4.1 | 23.1 | 57.1*

Screens (PubChem BioAssay)
